# Bioassay records from PubChem.
# The sample as a whole holds a higher share of hits than the screen did.
# Cruzain noTriton: cruzain (T. cruzi) inhibition without detergent | P25779 | purified cruzain, Z-FR-AMC fluorescence, no detergent | Potency, µM, without a hit: max response, negative = inhibition, actives largely listed as inhibitors | hit rate 2.3% among 200,000;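 further: plate controls were enzyme without inhibitor for no effect and buffer without enzyme for full effect; nearly all actives have a fitted effect of over 40% in size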
# Target sequence (P25779 123-467 limits assumed): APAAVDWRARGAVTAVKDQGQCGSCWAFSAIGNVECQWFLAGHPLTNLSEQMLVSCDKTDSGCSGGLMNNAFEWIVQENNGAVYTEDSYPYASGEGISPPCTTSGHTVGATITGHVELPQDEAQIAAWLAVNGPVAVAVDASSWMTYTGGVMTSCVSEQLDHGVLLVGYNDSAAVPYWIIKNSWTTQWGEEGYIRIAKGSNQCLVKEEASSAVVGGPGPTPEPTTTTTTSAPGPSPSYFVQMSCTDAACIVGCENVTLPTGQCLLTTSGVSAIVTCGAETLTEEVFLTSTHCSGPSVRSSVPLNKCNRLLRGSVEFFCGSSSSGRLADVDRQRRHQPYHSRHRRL
#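 Detergent-free condition (0.00005% Triton X-100) in acetate buffer pH 5.5 with DTT. 1.5 nM enzyme and compound were pre-mixed 15 min, then 2 uM Z-FR-AMC substrate added; reaction progress from fluorescence change between first and third reads (60 s).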
# Cruzain inh Det: blocks cruzain activity in presence of Triton detergent; P25779; purified cruzain, Z-FR-AMC fluorescence, 0.01% Triton; Potency, µM, inactives show max response, negative = inhibition, most hits filed as inhibitors; hit rate 0.43% among 200,000; AID 1478;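 further: plate controls were neutral wells for no effect and buffer without enzyme for full effect; nearly all actives have a fitted effect of over 40% in size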
#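 Compounds were screened in titration against cruzain (1.5 nM) with 0.01% Triton X-100 to counter colloidal aggregation. Activity was the AMC fluorescence increase over 60 s after adding 2 uM Z-FR-AMC at pH 5.5.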
# NS1 inh: influenza NS1 inhibition | Potency, µM (doses to about 46.1 µM), for inactives: top-dose activity, positive = more growth | hit rate 0.4% among 270,000 | AID 2326; calls by dose curve; further: actives are rising curves; nearly all actives have a fitted effect of over 50% in size
#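 Growth recovery, yeast-based: influenza A NS1 expressed in S. cerevisiae causes slow growth, and suppressors are detected by OD600. The parent strain without NS1 is used as positive control.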
# Active calls of the source: *; ? = inconclusive; . = not tested or not shown. Unless noted, the call rests on the fitted dose curve; in most records, active means well fitted curve in the direction sought with a large enough effect; inconclusive means small, poorly fitted or top-dose-only effect, or another doubt; inactive means no such curve, though single readings can be large; an effect the other way counts as inactive or inconclusive. Potency means the concentration at half of the fitted maximal effect.
SMILES,Cruzain noTriton,Cruzain inh Det,NS1 inh
Cc1sc2nc(SCCN(C)C)n(-c3ccccc3)c(=O)c2c1-c1ccc(F)cc1,.,.,17%
Cc1ccc(S(=O)(=O)Oc2ccccc2/C=C2\SC(=O)NC2=O)cc1,.,.,-1%
COc1c(C)cc(Br)cc1C(=O)Nc1ccc(C)cc1[N+](=O)[O-],25µM*,1%,11%
Cc1cc(C)c(-c2cc(NC(=O)CSc3nncn3C)n(-c3ccccc3)n2)cc1C,?,-3%,1%
COc1ccc(C(=O)c2sc(Nc3cccc(OC)c3)c(C(=O)Nc3cccc(C)c3C)c2N)cc1,6.3µM*,0%,13%
O=C(COC(=O)[C@H](Cc1ccccc1)NC(=O)c1ccco1)NC(c1ccccc1)c1ccccc1,5%,-7%,-5%
COC(=O)/C=C1/N/C(=N\c2nc(C)cc(C)n2)N(c2ccc(C)c(C)c2)C1=O,-8%,0%,-4%
Fc1ccc(Nc2nc(N3CCOCC3)c3ccccc3n2)cc1,16µM*,?,-108%
N/C(=N\OC(=O)c1ccc2ccccc2c1)c1ccc(Br)cc1,10µM*,-2%,3%
CCOC(=O)[C@H](CCc1ccccc1)N[C@@H](C)C(=O)N1[C@H](C(=O)O)C[C@H]2CCC[C@@H]21,-10%,-3%,.
Cc1nn(-c2ccccc2)c2c1C(c1ccc(O)c(O)c1)N1C(=N2)C(Nc2ccccc2)=Nc2ccccc21 (stereo not given),?,5%,?
CC(C)(C)C(=O)Nc1c2c(nc3c1CCC3)CCCC2,-13%,-3%,9%
COc1cc(OC)cc(-c2nc3ccccc3c(=O)o2)c1,16µM*,0%,-2%
Cc1cccc(CN2C(=O)c3ccccc3Sc3ccc(C(=O)NCc4cccs4)cc32)c1,?,0%,.
S=c1nc(C2CCCCC2)n(-c2ccccc2)[nH]1,.,.,-9%
Cc1[nH]nc(-c2ccc(OCc3cnn(-c4ccccc4)c3)cc2O)c1Oc1ccc(F)cc1,?,8%,19%
CCCCC(=O)Nc1ccc(N2CCN(c3ccc(F)cc3)CC2)cc1,.,.,3%
COc1cccc(N2C(=O)C(CC(=O)Nc3ccccc3)N(CCc3sccc3C)C2=O)c1 (stereo not given),8%,-7%,.
CCn1c2ccccc2c2cc(/C=N/NC(=O)c3ccccc3C)ccc21,32µM*,-21%,-11%
CC(/C=N/Nc1nnc2c(n1)[nH]c1ccccc12)=C\c1ccco1,10µM*,-2%,11%
Cc1cccc(C)c1NC(=O)CSc1nnc(-c2ccco2)c(-c2ccco2)n1,-18%,?,?
CCN1C(=O)c2ccccc2Sc2ccc(NC(=O)Nc3ccc(C(C)=O)cc3)cc21,20%,-5%,.
CCOC(=O)C1=C(C)NC(C)=C(C(=O)OCC)C1C(=O)OCC(=O)NC(C)C,25%,3%,-13%
O=C(c1ccccc1)c1nn(-c2cccc(Cl)c2)c2nc(-c3ccccc3)cc(=O)n12,25µM*,4%,?
O=C1C2C=CC=CC2=NC(=S)N1CCN1CCC(=C(c2ccc(F)cc2)c2ccc(F)cc2)CC1 (stereo not given),13µM*,-10%,?
SMILES,Cruzain noTriton,Cruzain inh Det,NS1 inh
CN(C)c1ccc(NC(=S)NC(=O)/C=C/c2ccc(Cl)cc2)cc1,5µM*,5%,19%
N#Cc1c(NCCCO)nc(-c2ccco2)c2c1CCCC2,-7%,16µM*,10%
Cc1ccc2c(c1)-c1c(ssc1=S)C(C)(C)N2C(=O)c1ccco1,16µM*,-16%,11%
CCn1c2ccccc2c2cc(/C=N/NC(=O)c3cccc(C)c3)ccc21,7.9µM*,7%,-17%
O=C(N/N=C/c1cccc(F)c1)c1c(O)c2c([nH]c1=O)CCCC2,20µM*,-3%,21%
N#Cc1c(/N=C/c2ccccc2)oc(-c2ccccc2)c1-c1ccccc1,32µM*,-8%,5%
COc1ccc(C(=O)c2sc(Nc3ccccc3)c(C(=O)Nc3ccc(OC)c(OC)c3)c2N)cc1,-22%,-7%,16%
C/C(=N\NC(=O)CNC(=O)C(c1ccccc1)c1ccccc1)c1ccccc1,13µM*,5%,1%
CCc1ccccc1-n1c(SCC(=O)Nc2ccc3c(c2)OCCO3)nc2[nH]ncc2c1=O,1%,-4%,-9%
Cc1cc(=O)oc2cc3c(cc12)CCCN3,.,.,-3%
Cc1ccccc1-c1nc(CS(=O)CC(=O)N2CCN(c3cc(Cl)ccc3C)CC2)c(C)o1 (stereo not given),?,-6%,.
COc1ccc(C(=O)N2CCc3cc(OC)c(OC)cc3C2COc2ccc3c(C)cc(=O)oc3c2)c(OC)c1 (stereo not given),?,5%,.
COc1ccc(Cl)cc1-c1nc(-c2ccc(Br)o2)no1,7.9µM*,10%,-11%
O=C(NC1CCCCC1)C(c1ccc(F)cc1)N(C(=O)Cc1ccsc1)c1ccc(F)cc1 (stereo not given),-2%,7%,13%
COc1ccc(-c2nc(-c3ccc(Br)o3)no2)cc1,-21%,6%,0%
COc1ccccc1N(CC(=O)N1CCC(C(N)=O)CC1)S(=O)(=O)c1ccccc1,.,.,6%
Nc1ccc(Sc2cc(Cl)nc(N)n2)cc1,13µM*,6%,11%
Cc1cc(Oc2ccccc2)nc(-c2ccccc2O)n1,-5%,-6%,-32%
COc1ccc(NC(=O)c2nn(C34CC5CC(CC(C5)C3)C4)cc2[N+](=O)[O-])cc1,-1%,-4%,-2%
COc1ccc(CN2CCN(C(=O)Cn3nc(C(=O)O)c4ccccc4c3=O)CC2)cc1F,.,.,-3%
CCOC(=O)c1ccc(N2C(=O)c3n[nH]c(-c4ccco4)c3C2c2ccc(OCC)cc2)cc1 (stereo not given),14%,-29%,.
Cc1cc2cc(CNC(=O)c3ccc(S(=O)(=O)N4CCCCC4)cc3)ccc2n1C,?,-6%,1.3µM*
c1cc(OCCCN2CCCCC2)ccc1CN1CCCCC1,.,.,6%
O=C1OCCN1C(=O)[C@H]1[C@H](c2ccc(F)cc2)C(c2ccc(F)cc2)=NN1c1ccccc1,?,-4%,?
Cc1ccc2ncc(C(=O)c3ccc(C)c(C)c3)c(S(=O)(=O)c3ccc(F)cc3)c2c1,?,-6%,.
SMILES,Cruzain noTriton,Cruzain inh Det,NS1 inh
O=C(CSc1nc2ccccc2s1)c1ccc(O)cc1O,.,.,-38%
CC(C)OC(=O)C1=C2SCC(=O)N2C(N)=C(C#N)C1,-1%,-2%,9%
Cc1ccc(-c2nnn(CC(=O)N(c3ccccc3F)C(C(=O)NC3CCCC3)c3ccco3)n2)o1 (stereo not given),3%,1%,-15%
CCOc1ccc(-c2cc3nc(C4CCN(C(=O)OC(C)(C)C)CC4)c(C(=O)Nc4ccc(C)cc4C)cn3n2)cc1,?,-20%,.
O=C(NC(=S)Nc1ccc(N2CCOCC2)c(Cl)c1)c1cncc(Br)c1,-9%,-4%,26%
COc1ccc(-n2nc3c(c2NC(=O)C2CC2)CS(=O)(=O)C3)cc1,.,.,1%
COc1cc(C(CC(=O)NCc2ccccc2Cl)N2Cc3ccccc3C2=O)cc(OC)c1OC (stereo not given),16µM*,?,.
CCOc1ccc(NC(=S)/C(=C(\[O-])c2ccc(C)c([N+](=O)[O-])c2)[n+]2ccccc2)cc1,25µM*,-6%,2%
CC(C)n1nc(C(=O)Nc2nc3ccc(S(C)(=O)=O)cc3s2)c2ccccc2c1=O,14%,3%,4%
CCOc1ccc(CNC(=O)c2sc3nc(C)cc(C)c3c2-n2cccc2)cc1,?,-3%,.
COc1ccc(CNC(=O)c2ccc(CNS(=O)(=O)c3ccc(F)cc3)cc2)cc1,8%,0%,.
N#C/C(=C\c1ccc(-c2ccccc2)cc1)c1nc(-c2ccco2)cs1,?,-7%,0%
Cc1cc(NC(=O)COC(=O)C(Cc2ccccc2)NC(=O)c2ccco2)no1 (stereo not given),25µM*,28µM*,-15%
